# Data from PubChem BioAssay (NCI).
# About 79,000 compounds went through this panel and 15% of them were active in at least one assay; those are over-represented in the sample as a whole. Unmarked numbers belong to inactive results. Rule as the data show it: active = growth inhibition above about 70%; inactive = the rest.
# Assay: NCI Yeast Anticancer Drug Screen. Data for the bub3 strain (AID 167)
# Conditions: S. cerevisiae bub3 mutant strain, at 1.2 µM, hits give high values
# Procedure, shortened: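 Whole-cell yeast assay. The mutant strain was incubated with compounds, and growth inhibition was determined by comparison with vehicle-treated cells.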
row,Compound,growth inhibition [%]
1,O=C1/C(=C/c2ccccc2)CCCC1CN1CCCCC1 (stereo unspecified),30
2,C#CCN(Cc1ccc2nc(N)[nH]c(=O)c2c1)c1ccc(C(=O)NC(CCC(=O)O)C(=O)O)cc1 (stereo unspecified),-6
3,CCOC1(c2cccc([N+](=O)[O-])c2)c2ccccc2Oc2ccccc21,-1
4,O=C(O)CNC(=S)Nc1ccccc1,-46
5,N/C(=N/N=C/c1cc(Br)cc(Br)c1O)NO,-40
6,C[Si](C)(C)/C=C/CCNC(C#N)c1ccccc1 (stereo unspecified),-8
7,CCCCCCCCCCCCCCCCOP(=O)(O)OCC(N)C(=O)O (stereo unspecified),-13
8,CC1=C(C(=O)NCc2ccccc2)C(c2ccccc2)C(C(=O)NCc2ccccc2)=C(C)N1,-1
9,O=[N+]([O-])c1cc(S(=O)(=O)Nc2ccccc2)ccc1Nc1ccccc1,15
10,CCOC(=O)C(Br)C(Br)c1ccccc1Cl (stereo unspecified),-1
11,CCOC(=O)C1=C(C)NC(C)=C(C(=O)OCCNC(=O)c2ccc(N=[N+]=[N-])cc2)C1c1ccccc1C(F)(F)F (stereo unspecified),-8
12,Cc1cc(C)c(NC(=S)NC(=O)c2ccccc2)cc1C,-21
13,CNCCCNc1c2ccccc2nc2cccc([N+](=O)[O-])c12,-12
14,COc1c(O)c(C=O)c(Br)c(C=O)c1O,-4
15,Cc1c(C)c(C)c(CSC(=N)N)c(C)c1C,-23
16,O=C(CSC(=S)N1CCCCC1)Nc1nc2c(s1)CCCC2,5
17,CNC(=O)OCc1c(COC(=O)NC)c(-c2ccc(Cl)cc2)n2c1CCC2,-53
18,CC(=O)OC1CC2C(C)(C)C(=O)C=C[C@]2(C)C2CCC3(C)C(=CCC3[C@H](CO)C[C@H](O)C(=O)C(C)(C)O)[C@]12C (stereo partly specified),-24

row,Compound,growth inhibition [%]
1,C[C](C)(C)[Ge]([O][Ge]([c]1ccccc1)[c]1ccccc1)([O][Ge]([c]1ccccc1)[c]1ccccc1)[C](C)(C)C,-4
2,CCc1c(Cl)c(C)cc(O)c1Cl,-8
3,Cc1nc(Nc2ccccc2[N+](=O)[O-])sc1C(=O)CC(=O)C(=O)Nc1c(C(C)C)cccc1C(C)C,3
4,O=[N+]([O-])c1cccc2nc3ccccc3c(NCCCn3ccnc3[N+](=O)[O-])c12,-15
5,CCCCCCC(O)CNCc1ccnc2ccc(OC)cc12 (stereo unspecified),1
6,Cc1c2cccc(Sc3ccccc3)c2c2c3c(cccc13)[S+](c1ccccc1)C2 (stereo unspecified),-5
7,C=C1CCC(O)C/C1=C/C=C1\CCCC2(C)C1CCC2C(C)CCCC(C)C (stereo unspecified),-25
8,NC1=NNC2(C(N)=N1)c1ccccc1-c1ccccc12,26
9,COc1cc2cc3c4cc(OC)c(OC)cc4cc[n+]3c(C)c2cc1OC,0
10,COC(=O)NC1C(C)OC(OC2C/C=C(/C)C3C=CC4C(OC5CC(OC6CC(O)C(OC7CC(O)C(OC)C(C)O7)C(C)O6)C(O)C(C)O5)C(C)CC(C)C4C3(C)/C(O)=C3\C(=O)OC4(CC(C)C(CO)=CC4/C=C\2C)C3=O)CC1(C)[N+](=O)[O-] (stereo unspecified),22
11,O=C1CSC(c2cccc(Cl)c2)N1c1ccc(-c2ccc(-n3c(-c4ccccc4)nc4ccccc4c3=O)cc2)cc1 (stereo unspecified),5
12,CCOC(=O)C(C(=O)OCC)=P(c1ccccc1)(c1ccccc1)c1ccccc1,-1
13,COc1ccc(N=CN(C)C)c(C)c1,-30
14,Cc1cc(S(=O)(=O)Nc2nnc3cnc4ccccc4n23)c(S)cc1Cl,4
15,CN(C)[C@@H]1C(=O)C(C(N)=O)=C(O)[C@@]2(O)C(=O)C3=C(O)c4c(O)cccc4C[C@H]3C[C@@H]12,-8
16,O=[N+]([O-])c1ccc2c(c1)/C(=N/N=C1c3ccccc3Cc3ccccc31)c1cc([N+](=O)[O-])cc([N+](=O)[O-])c1-2,4
17,Cc1nc2c(Br)cc(Br)cc2c(=O)n1-c1ccccc1NC1OCC(O)C(O)C1O (stereo unspecified),11
18,Cc1cc(N(CCOS(C)(=O)=O)CCOS(C)(=O)=O)ccc1C=Nc1ccc(-c2nc(Cc3ccccc3)sc2C)cc1,-32
